Results reported in PubChem BioAssay AID1159580 (chemical genetic matrix, 2015).
Where “and” joins values, the source holds several entries; their conditions need not be identical. Equal values may be shown once. The whole screen tested about 5,500 compounds, of which about 2,000 (36%) were called active. Inconclusive results (about 18%) are left out. Rule as the data show it: active = normalized growth mostly below about 0.91 (no sharp cut-off); inconclusive = no clear call, values can overlap the other calls; inactive = mostly above about 0.92. This is one part of the list.

Assay: chemical genetic growth profiling, strain panel (AID 1159580);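 also: tested at 20 µM; growth read once vehicle control cultures reached saturation at 30 °C; 1 = growth at the plate median or of vehicle wells; lower values mean less growth of the strain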
Conditions: S. cerevisiae deletion strains, growth OD

Measured: normalized growth

CN(C)CCC(c1ccccc1)c1ccccn1 (centres undefined)
inactive: locus YAL013W, strain DEP1, active compounds read low 0.99 | locus YAL021C, strain ccr4, active compounds read low 1.02 | locus YAL026C, strain drs2, active compounds read low 1.02 | locus YAL030W, strain snc1, active compounds read low 1 | locus YAL040C, strain CLN3, active compounds read low 1.01 | locus YBL061C, strain skt5, active compounds read low 1.01 | locus YBR009C, strain hhf1, active compounds read low 1.01 | locus YBR021W, strain FUR4, active compounds read low 1.01 | locus YBR023C, strain chs3, active compounds read low 1.01 | locus YBR171W, strain sec66, active compounds read low 1.03 | locus YBR229C, strain ROT2, active compounds read low 1 | locus YBR231C, strain swc5, active compounds read low 1.01 | locus YBR279W, strain paf1, active compounds read low 1.01 | locus YCL011C, strain gbp2, active compounds read low 1.01 | locus YCL016C, strain dcc1, active compounds read low 1.02 | locus YCL029C, strain bik1, active compounds read low 1 | locus YCL061C, strain MRC1 (second series), active compounds read low 1.01 | locus YCL061C, strain MRC1, active compounds read low 1.01 | locus YCL069W, strain vba3, active compounds read low 1.01 | locus YCR088W, strain abp1, active compounds read low 1 | locus YDL005C, strain med2, active compounds read low 1.02 | locus YDL035C, strain GPR1, active compounds read low 1.01 | locus YDL040C, strain nat1, active compounds read low 1.01 | locus YDL074C, strain BRE1, active compounds read low 0.991 | locus YDL101C, strain DUN1, active compounds read low 1.01 | locus YDL134C, strain PPH21, active compounds read low 1.01 | locus YDL185W, strain tfp1, active compounds read low 1 | locus YDL192W, strain arf1, active compounds read low 1.01 | locus YDR001C, strain nth1, active compounds read low 1.01 | locus YDR069C, strain doa4, active compounds read low 0.994 | locus YDR101C, strain arx1, active compounds read low 1 | locus YDR137W, strain rgp1, active compounds read low 1.03 | locus YDR150W, strain NUM1, active compounds read low 1.01 | locus YDR159W, strain sac3, active compounds read low 1.02 | locus YDR162C, strain NBP2, active compounds read low 1.01 | locus YDR195W, strain ref2 0.981 | locus YDR297W, strain sur2, active compounds read low 1 | locus YDR318W, strain mcm21, active compounds read low 1.01 | locus YDR334W, strain swr1, active compounds read low 1.01 | locus YDR335W, strain msn5, active compounds read low 1.01 | locus YDR363W, strain ESC2, active compounds read low 1.05 | locus YDR388W, active compounds read low 1 | locus YDR392W, strain spt3, active compounds read low 0.973 | locus YDR502C, strain sam2, active compounds read low 0.994 | locus YEL003W, strain gim4, active compounds read low 0.993 | locus YEL037C, strain rad23, active compounds read low 1.02 | locus YEL061C, strain CIN8 (second series), active compounds read low 1.01 | locus YEL061C, strain CIN8, active compounds read low 1 | locus YER002W, strain NOP16, active compounds read low 1.01 | locus YER015W, strain faa2, active compounds read low 1.01 | locus YER016W, strain bim1, active compounds read low 1.01 | locus YER110C, active compounds read low 1 | locus YER111C, strain swi4, active compounds read low 1.03 | locus YER155C, strain BEM2 (second series), active compounds read low 1.02 | locus YER155C, strain BEM2, active compounds read low 1 | locus YER167W, strain BCK2, active compounds read low 1.01 | locus YFR010W, strain ubp6, active compounds read low 1.01 | locus YGL078C, strain dbp3, active compounds read low 0.991 | locus YGL086W, strain mad1, active compounds read low 0.997 | locus YGL167C, strain pmr1, active compounds read low 1.02 | locus YGL173C, strain kem1, active compounds read low 1.01 | locus YGL227W, strain vid30, active compounds read low 1.02 | locus YGL240W, strain doc1, active compounds read low 0.999 | locus YGL248W, strain PDE1, active compounds read low 1 | locus YGL253W, strain hxk2, active compounds read low 1.02 | locus YGR135W, strain pre9, active compounds read low 1.01 | locus YGR229C, strain SMI1, active compounds read low 0.992 | locus YGR252W, strain gcn5, active compounds read low 0.948 | locus YHR013C, strain ard1, active compounds read low 1.03 | locus YHR027C, strain rpn1, active compounds read low 1.03 | locus YHR030C, strain SLT2, active compounds read low 1.01 and 0.972 | locus YHR079C, strain IRE1 (second series), active compounds read low 1.01 | locus YHR079C, strain IRE1, active compounds read low 0.975 | locus YHR094C, strain hxt1, active compounds read low 1 | locus YHR129C, strain ARP1, active compounds read low 0.998 | locus YHR142W, strain chs7, active compounds read low 1.01 | locus YHR200W, strain rpn10, active compounds read low 0.998 | locus YIL066C, strain RNR3, active compounds read low 1.01 | locus YIL073C, strain SPO22, active compounds read low 1.04 | locus YIL125W, strain kgd1, active compounds read low 1.01 | locus YIR030C, strain dcg1, active compounds read low 1.01 | locus YJL092W, strain hpr5, active compounds read low 1.01 | locus YJL095W, strain BCK1 (second series), active compounds read low 1.01 | locus YJL095W, strain BCK1, active compounds read low 0.99 and 0.976 | locus YJL115W, strain asf1, active compounds read low 1.01 | locus YJL129C, strain trk1, active compounds read low 1.01 | locus YJL134W, strain LCB3, active compounds read low 1.01 | locus YJL154C, strain vps35, active compounds read low 1.01 | locus YJL164C, strain tpk1, active compounds read low 1.01 | locus YJL166W, strain qcr8, active compounds read low 1 | locus YJL168C, strain set2, active compounds read low 1.01 | locus YJL187C, strain SWE1 (second series), active compounds read low 1.01 | locus YJL187C, strain SWE1, active compounds read low 1 | locus YJR043C, strain POL32, active compounds read low 0.997
